A number with no mark means an inactive call. Records with an inconclusive call do not appear. The source made the active and inactive calls. Unless noted, calls follow the shape of the dose curve; as a rule, active = well fitted curve in the direction sought with a large enough effect in the repeat runs; inconclusive = weak or mixed curves; inactive = no such curve, though single readings can be large; an effect the other way counts as inactive or inconclusive.

A short description of test [1]: qHTS assay for identifying genotoxic compounds that show differential cytotoxicity against isogenic chicken DT40 cell lines with known DNA damage response pathways - wild type cell line (AID 743012). Also: nearly all actives have a fitted effect of over 60% in size. Also: potency is read from the fitted curve at half-maximal effect. Put shortly:
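Viability by ATP luminescence (CellTiter-Glo, 30 min RT) after 40 h compound treatment at 37 C/5% CO2, using 300 parental DNA repair-proficient DT40 cells per well.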
Background: In qHTS, concentration-response curves come from the screen itself.

The nature of test [2]: qHTS assay for identifying genotoxic compounds that show differential cytotoxicity against isogenic chicken DT40 cell lines with known DNA damage response pathways - Rev3 mutant cell line (AID 743014). Also: nearly all actives have a fitted effect of over 55% in size. Also: potency is read from the fitted curve at half-maximal effect.
Test [3] can be described thus: qHTS assay to identify small molecule antagonists of the androgen receptor (AR) signaling pathway - cell viability counter screen (AID 743033; also: nearly all actives have a fitted effect of over 45% in size).
Test [4] in a line: qHTS assay to identify small molecule antagonists of the androgen receptor (AR) signaling pathway using the MDA cell line - cell viability counter screen (AID 743041; also: nearly all actives have a fitted effect of over 45% in size). The procedure, abridged:
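In this qHTS counter assay, fluorescence intensity after CellTiter-Fluor addition indicated viability of MDA-kb2 AR-luc cells given compounds and R1881 for 16 h at 37C.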

Test [5] can be described thus: qHTS assay to identify small molecule antagonists of the thyroid receptor (TR) signaling pathway - cell viability counter screen (AID 743064). Also: nearly all actives have a fitted effect of over 50% in size. The procedure, abridged: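 Counter screen for cytotoxicity: compound plus T3 (1 nM final) on GH3.TRE-Luc cells, 23.5 h at 37 °C, then fluorescence viability readout with CellTiter-Fluor.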
Test [6] is described as follows: qHTS assay to identify small molecule antagonists of the thyroid receptor (TR) signaling pathway (AID 743065). Also: series mostly up to about 70 µM; nearly all actives have a fitted effect of over 55% in size. The procedure, abridged: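 GH3.TRE-Luc rat pituitary cells carrying two TR response elements driving luciferase were plated for 4 h, given compound plus 1 nM T3 (final), and incubated 23.5 h at 37 C. ONE-Glo luminescence measured reporter inhibition; CellTiter-Fluor fluorescence tracked cytotoxicity.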

Test [7] concerns thyroid hormone receptor (rat, GH3 cells). Briefly: qHTS assay to identify small molecule agonists of the thyroid receptor (TR) signaling pathway (AID 743066; calls by dose curve).
Test [8] is described as follows: qHTS assay to identify small molecule antagonists of the estrogen receptor alpha (ER-alpha) signaling pathway - cell viability counter screen (AID 743074; calls by dose curve;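 also: HEK293 cells carrying ER-alpha-UAS-bla reporter stimulated with 17beta-estradiol; nearly all actives have a fitted effect of over 45% in size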).
Test [9] is described as follows: qHTS assay to identify small molecule antagonists of the estrogen receptor alpha (ER-alpha) signaling pathway using the BG1 cell line - cell viability counter screen (AID 743081).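 Also: compound given together with 17beta-estradiol as the ER stimulus; series mostly up to about 70 µM; nearly all actives have a fitted effect of over 45% in size.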
A further test addresses Aromatase (Homo sapiens) (UniProt P11511). Briefly: qHTS assay to identify aromatase inhibitors (AID 743083). Also: series mostly up to about 70 µM; nearly all actives have a fitted effect of over 55% in size.
A short description of test [10]: qHTS assay for identifying genotoxic compounds that show differential cytotoxicity against isogenic chicken DT40 cell lines with known DNA damage response pathways - Rad54/Ku70 mutant cell line (AID 743015). Also: nearly all actives have a fitted effect of over 60% in size. Also: potency is read from the fitted curve at half-maximal effect.
Test [11] concerns the target Estrogen receptor (Homo sapiens) (UniProt P03372). Nature of the test: qHTS assay to identify small molecule antagonists of the estrogen receptor alpha (ER-alpha) signaling pathway (AID 743069; active = well fitted curve in the direction sought with a large enough effect in the signal ratio in the repeat runs, not every such curve was filed as active; the % refers to the signal ratio). The procedure, abridged:
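A 17beta-estradiol challenge was applied right after compound transfer to ER-alpha-UAS-bla HEK293 cells previously kept in charcoal-stripped serum. Plates stood 18 hr at 37C and 5% CO2; fluorescence was read following 2 hr FRET substrate loading at room temperature.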

The target is the same in test [12]. Briefly: qHTS assay to identify small molecule agonists of the estrogen receptor alpha (ER-alpha) signaling pathway (AID 743075; calls by dose curve;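 also: HEK293 GripTite cells with ER-alpha and UAS-driven beta-lactamase reporter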).
The target is the same in test [13]. Briefly: qHTS assay to identify small molecule agonists of the estrogen receptor alpha (ER-alpha) signaling pathway using the BG1 cell line (AID 743079). Also: nearly all actives have a fitted effect of over 20% in size.
The nature of test [14]: qHTS assay to identify small molecule antagonists of the estrogen receptor alpha (ER-alpha) signaling pathway using the BG1 cell line (AID 743080; calls by dose curve;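 also: BG1 cells stimulated with 17beta-estradiol alongside compound; series mostly up to about 70 µM; nearly all actives have a fitted effect of over 25% in size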). Put shortly:
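Luminescence from a 4×ERE-luciferase reporter in BG1-Luc-4E2 cells served as read-out. Cells, pre-cultured 5 days in stripped-serum phenol-red-free medium, were exposed to compound with 17beta-estradiol co-stimulation for 21.5 h at 37 C.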

Test [15] deals with Androgen receptor (Homo sapiens) (UniProt P10275). Nature of the test: qHTS assay to identify small molecule antagonists of the androgen receptor (AR) signaling pathway (AID 743035; active = well fitted inhibition curve with a large enough effect in the signal ratio in the repeat runs, not every such curve was filed as active; the % refers to the signal ratio). Put shortly:
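Antagonist mode: AR-bla HEK293 cells co-treated with test compounds and agonist R1881 for 16 h at 37C, 5% CO2. Beta-lactamase activity read as FRET fluorescence after 2 h room-temperature substrate loading.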

Test [16] has the same target. Nature of the test: qHTS assay to identify small molecule agonists of the androgen receptor (AR) signaling pathway (AID 743036; active = well fitted activation curve with a large enough effect in the signal ratio in the repeat runs, with a control signal flat, not every such curve was filed as active; the % refers to the signal ratio). The procedure, abridged: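 In this Tox21 qHTS, 2,000 HEK293 AR-bla cells per well were incubated with compounds for 16 h at 37C and 5% CO2. Fluorescence intensity was recorded 2 h after adding LiveBLAzer B/G FRET substrate at room temperature.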

The target is the same in test [17]. Briefly: qHTS assay to identify small molecule agonists of the androgen receptor (AR) signaling pathway using the MDA cell line (AID 743040; also: nearly all actives have a fitted effect of over 20% in size). The procedure, abridged: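 Cell-based luciferase reporter: MDA-kb2, MMTV promoter (AR + GR response elements). 16 h compound exposure at 37C; ONE-Glo, 30 min RT, luminescence.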
Test [18] has the same target. Nature of the test: qHTS assay to identify small molecule antagonists of the androgen receptor (AR) signaling pathway using the MDA cell line (AID 743042; also: nearly all actives have a fitted effect of over 55% in size). The procedure, abridged: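 MDA-kb2 cells (human breast carcinoma, stably carrying an MMTV-luciferase reporter responsive to AR and GR) were plated at 3,000 cells/well and preincubated 5 hr at 37C, then given compound plus R1881 agonist for 16 h. ONE-Glo luminescence was read.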
% is scaled to controls: 0 for no effect and ±100 for the full control effect.

Sequence of Aromatase (Homo sapiens) (P11511 whole entry, looked up): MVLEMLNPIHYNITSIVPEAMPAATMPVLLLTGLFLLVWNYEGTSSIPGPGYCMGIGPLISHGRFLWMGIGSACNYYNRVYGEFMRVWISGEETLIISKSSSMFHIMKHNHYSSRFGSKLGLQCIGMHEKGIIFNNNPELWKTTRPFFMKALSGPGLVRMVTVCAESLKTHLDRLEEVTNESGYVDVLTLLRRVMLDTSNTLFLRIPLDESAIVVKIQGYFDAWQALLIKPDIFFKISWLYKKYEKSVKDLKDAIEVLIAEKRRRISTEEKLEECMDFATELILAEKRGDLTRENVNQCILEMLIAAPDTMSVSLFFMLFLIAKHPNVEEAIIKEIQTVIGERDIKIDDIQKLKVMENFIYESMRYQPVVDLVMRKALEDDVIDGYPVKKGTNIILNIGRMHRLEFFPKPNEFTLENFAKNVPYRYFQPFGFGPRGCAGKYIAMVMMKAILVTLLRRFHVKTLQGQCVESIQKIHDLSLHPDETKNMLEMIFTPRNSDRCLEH
Sequence of Estrogen receptor (Homo sapiens) (P03372 whole entry, looked up): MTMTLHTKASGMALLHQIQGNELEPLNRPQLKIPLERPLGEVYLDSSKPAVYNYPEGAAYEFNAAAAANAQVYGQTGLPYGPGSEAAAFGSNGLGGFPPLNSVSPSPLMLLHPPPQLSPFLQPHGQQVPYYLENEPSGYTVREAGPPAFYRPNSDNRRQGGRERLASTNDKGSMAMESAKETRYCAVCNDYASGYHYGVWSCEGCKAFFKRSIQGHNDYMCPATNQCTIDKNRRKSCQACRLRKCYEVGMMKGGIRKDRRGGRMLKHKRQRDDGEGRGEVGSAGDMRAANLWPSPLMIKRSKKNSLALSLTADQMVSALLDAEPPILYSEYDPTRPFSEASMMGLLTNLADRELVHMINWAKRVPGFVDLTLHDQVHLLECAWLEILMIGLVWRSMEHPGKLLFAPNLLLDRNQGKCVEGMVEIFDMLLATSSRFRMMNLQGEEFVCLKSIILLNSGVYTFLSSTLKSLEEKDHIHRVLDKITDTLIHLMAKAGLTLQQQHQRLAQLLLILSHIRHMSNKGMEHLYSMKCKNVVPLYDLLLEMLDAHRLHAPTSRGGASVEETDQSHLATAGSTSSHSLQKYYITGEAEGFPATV
Sequence of Androgen receptor (Homo sapiens) (P10275 whole entry, looked up): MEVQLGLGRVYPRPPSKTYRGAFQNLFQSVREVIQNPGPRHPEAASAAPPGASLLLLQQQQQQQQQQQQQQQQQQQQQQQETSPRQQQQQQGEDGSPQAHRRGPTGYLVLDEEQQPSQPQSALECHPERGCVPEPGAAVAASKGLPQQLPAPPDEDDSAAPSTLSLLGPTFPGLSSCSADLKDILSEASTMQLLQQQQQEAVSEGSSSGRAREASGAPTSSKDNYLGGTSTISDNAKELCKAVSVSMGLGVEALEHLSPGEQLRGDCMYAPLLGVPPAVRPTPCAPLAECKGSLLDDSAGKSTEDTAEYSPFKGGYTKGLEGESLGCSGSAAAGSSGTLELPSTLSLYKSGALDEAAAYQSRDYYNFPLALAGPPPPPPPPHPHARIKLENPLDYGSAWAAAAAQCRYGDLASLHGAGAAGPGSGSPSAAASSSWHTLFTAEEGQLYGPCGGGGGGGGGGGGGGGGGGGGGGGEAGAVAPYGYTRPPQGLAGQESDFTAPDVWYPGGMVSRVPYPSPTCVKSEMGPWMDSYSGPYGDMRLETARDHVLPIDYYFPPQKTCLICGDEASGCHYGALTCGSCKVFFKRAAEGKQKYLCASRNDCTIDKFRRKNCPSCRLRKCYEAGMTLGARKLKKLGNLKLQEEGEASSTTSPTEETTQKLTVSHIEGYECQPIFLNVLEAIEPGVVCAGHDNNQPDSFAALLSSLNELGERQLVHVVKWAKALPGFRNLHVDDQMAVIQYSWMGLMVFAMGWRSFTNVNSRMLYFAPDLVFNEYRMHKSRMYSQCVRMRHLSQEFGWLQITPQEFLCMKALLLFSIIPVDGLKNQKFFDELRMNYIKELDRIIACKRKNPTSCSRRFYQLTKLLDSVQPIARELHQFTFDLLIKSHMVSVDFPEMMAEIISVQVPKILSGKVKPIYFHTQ

As to `CC(=O)OCCCc1ccccc1`, the Potency result in test [1], in test [2], in test [5], in [6], in [7] and in [8] was “inactive” each time. In addition, the compound was called inactive (in [3]; in test [4]; in test [9]; in the test with Aromatase (Homo sapiens)).

As to `CCCCCCCCCOCC1CO1` (configuration not stated), the Potency entry in [1], in test [2], in test [10], in test [5], in test [6] and in [7] was “inactive” in each case. Further, the Potency entry in test [8] is “inactive”. In addition, the compound was called inactive in [3], in test [4] and in [9].

With `C1CCN2C[C@@H]3C[C@@H](CN4CCCC[C@@H]34)[C@H]2C1`, the Potency entry in test [1], in test [2], in test [10], in [5], in test [6] and in test [7] was “inactive” throughout. Besides, the Potency result in test [8] is “inactive”. The call (in [3]; in test [4]; with Aromatase (Homo sapiens)) was inactive.

For the compound `CC(C)SCc1ccco1`, the Potency entry in test [1], in [2], in [10], in [6], in test [7] and in test [11] was “inactive” in each case. Further, the Potency result in test [8], in [12] and in test [13] was “inactive” in each case. Besides, the call (in [3]; in [4]; in [14]; in test [9]; with Aromatase (Homo sapiens)) was inactive.

Consider `CC(C)CCC(=O)CCC(C)C`, for which the figures for the Potency in test [1], in test [2] and in test [10] were 68.6 µM (active), 68.6 µM (active) and 61.1 µM (active), respectively. Also, the call (in test [3]; in test [14]; in test [9]; with Aromatase (Homo sapiens)) was inactive. For the same compound, the Potency entry in test [5], in [6], in test [7], in [11], in [12] and in [13] was “inactive” throughout.

Take `O=CO`: the activity change, negative = cytotoxicity in test [3] was -5.92% [at 7.04 µM]; in test [9] it was 0.807% [at 8.47 µM]. Also, in test [4], the viability change, negative = cytotoxic is -3.77% [at 8.47 µM]. Further, the activity, negative = inhibition in test [6] is -3.91% [at 8.44 µM]; with Aromatase (Homo sapiens), 10.9% [at 8.47 µM]. The activation in test [7] is 0.246% [at 8.08 µM]. The activity, negative = cytotoxicity in test [8] is 6.52% [at 6.72 µM].

Consider `O=C1c2ccccc2-c2ccccc21`, for which the Potency entry in test [2], in [10], in [15], in test [6], in test [7] and in [8] was “inactive” in each case. Moreover, the call in [3], in [16], in test [17], in [4], in test [18] and in test [9] was inactive. In addition, the compound was classed as inactive with Aromatase (Homo sapiens).

For the compound `O=C(O)/C=C/c1ccccc1`, the Potency entry in [1], in [2], in [10], in test [5], in test [6] and in test [7] was “inactive” each time. The Potency entry in [11], in [8], in test [12] and in test [13] was “inactive” in each case. Further, the compound was called inactive (in [3]; in [14]; in test [9]; with Aromatase (Homo sapiens)).

As to `COC(/C=C(\C)CCC=C(C)C)OC`, the Potency result in [2], in test [10], in test [6], in test [7], in [11] and in test [8] was “inactive” each time. Further, the Potency entry in [12] and in test [13] was “inactive” throughout. Further, the call (in test [3]; in test [14]; in test [9]; with Aromatase (Homo sapiens)) was inactive.

As for `CC(=O)Nc1ccc(C)cc1`, the Potency result in test [1], in [2], in [10], in test [5], in [6] and in test [7] was “inactive” each time. Further, the Potency entry in test [11], in test [8] and in test [12] was “inactive” throughout. Besides, the compound was classed as inactive (in test [3]; in test [4]; in test [14]; in [9]; with Aromatase (Homo sapiens)).

Values taken from PubChem BioAssay (Tox21).
